Hits are enriched below; roughly 19% of the tested compounds scored in any of these assays.
ELG1 repair inh – ELG1-dependent DNA repair inhibition. AID 504467. actives 2.3% (n = 330,000). Potency, µM (doses to about 46.1 µM), inactives show at the top dose activity change, negative = inhibition, hits mostly inhibitors. HEK293T ELG1-luciferase reporter, luminescence, 16 h; DNA damage induced by 5-fluorouridine; also: potency is read from the fitted curve at half-maximal effect; nearly all actives have a fitted effect of over 55% in size
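Step one: seed 2,000 cells per well. Step two: pin-transfer compound or DMSO alongside 5-fluorouridine. Step three: incubate 16 hr, 37 °C, 5% CO2. Step four: add ONE-Glo, wait 30 min, read luminescence.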
HT1080NT lethal – kills 2HG-producing HT-1080-NT fibrosarcoma cells | actives 1.6% (n = 360,000) | HT-1080-NT fibrosarcoma viability, CellTiter-Glo ATP luminescence, 48 h | Potency, µM (highest dose often 46.1 µM), for inactives: at the top dose activity, negative = less viability, actives largely listed as cytotoxic;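 also: NT is the 2HG producing partner of a matched IDH1 knockdown line; potency is read from the fitted curve at half-maximal effect; 0% = DMSO-treated cells and -100% = media-only wells without cells; nearly all actives have a fitted effect of over 55% in size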
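Luminescent CellTiter-Glo readout after 48 hours of compound exposure at 37 degrees C defined viability of HT-1080-NT cells. Activity was normalized to DMSO wells and cell-free media wells; concentration-response curves were fitted and assigned curve classes.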
TDP1 cell noCPT – qHTS for Inhibitors of human tyrosyl-DNA phosphodiesterase 1 (TDP1): qHTS in cells in absence of CPT; DT40 Tdp1-/- hTDP1 cells, no CPT, ATP luminescence, 48 h; Potency, µM (doses to about 46.2 µM), without a hit: top-dose activity change, negative = growth inhibition, usual class: inhibitors; actives 15% (n = 420,000); also: potency is read from the fitted curve at half-maximal effect; nearly all actives have a fitted effect of over 55% in size
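Luminescent ATP content (CellTiter-Glo) served as the growth readout. Knockout chicken DT40 cells expressing human TDP1 were exposed to compounds without camptothecin for a minimum 48 hr at 37 °C.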
DT40 TDP1 CPT – growth inhibition of DT40 Tdp1-/-;hTDP1 cells with camptothecin (screen for TDP1 inhibitors). actives 12% (n = 420,000). chicken DT40 Tdp1-/-;hTDP1 cells + 20 nM CPT, ATP luminescence, 48 h. AID 686979. Potency, µM (doses to about 46.2 µM), for inactives: at the highest dose activity change, negative = growth inhibition, actives largely listed as inhibitors; also: potency is read from the fitted curve at half-maximal effect; nearly all actives have a fitted effect of over 55% in size
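Chicken DT40 Tdp1-/- cells stably complemented with human TDP1 were seeded at 400 cells/well in medium containing 20 nM camptothecin, exposed to pin-transferred compounds, and grown at 37 °C for at least 48 hr. Viability was read as ATP luminescence.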
HT1080 IDH1KD tx – toxicity to HT-1080 IDH1 knockdown cells (counter line) | HT-1080 IDH1 knockdown viability, ATP luminescence, 48 h | Potency, µM (series often up to 46.1 µM), without a hit: at the top dose activity, negative = toxicity, hits mostly cytotoxic | actives 2% (n = 360,000);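 also: potency is read from the fitted curve at half-maximal effect; 0% = DMSO wells and -100% = cell-free medium wells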
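IDH1KD HT-1080 cells, 750/well, RPMI + 5% FBS; compound pinned after 2 h settling; 48 h, 37 °C; CellTiter-Glo luminescence; % activity normalised to DMSO and no-cell wells; curves fitted, classed by r2 and efficacy.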
IL-1B inflam inh – blocks inflammasome-driven IL-1 beta release. THP-1 LPS/ATP IL-1B secretion, AlphaLISA, 16 h; stronger effect = lower value. activity change, % at 57.5 µM. actives 4.7% (n = 360,000). AID 743279; in the data active = activity change below about -50%; inconclusive = mostly about -30% to -49%
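Secreted IL-1B measured by AlphaLISA bead assay after 16 h compound exposure of THP-1 cells; compounds (final up to 57.5 uM) added 1 h before LPS (250 ng/mL) and ATP (1.25 mM) stimulation; lower signal means less secretion.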
* marks the source's active call; other numbers are inactive results. Unless noted, calls follow the shape of the dose curve; as a rule, active = well fitted curve in the direction sought with a large enough effect; inconclusive = small, poorly fitted or top-dose-only effect, or another doubt; inactive = no such curve, though single readings can be large; an effect the other way counts as inactive or inconclusive. Unless noted, % is scaled to controls: 0 for no effect and ±100 for the full control effect.

O=C(Cc1cccs1)NC(c1ccccc1)c1ccccc1 was read as ELG1 repair inh 23.6%, HT1080NT lethal -0.8%, TDP1 cell noCPT -8.8%, DT40 TDP1 CPT -0.5%, HT1080 IDH1KD tx 0.4% and IL-1B inflam inh -14.4.
Screening COc1ccc(N(CC(=O)NC2CCCCC2)C(=O)c2ccc(C)s2)c(OC)c1 returned ELG1 repair inh -8.5%, HT1080NT lethal -8.7%, TDP1 cell noCPT inconclusive, DT40 TDP1 CPT inconclusive, HT1080 IDH1KD tx -3.0% and IL-1B inflam inh inconclusive.
For CCc1ccc(NC(=O)Cn2c(=O)n(Cc3ccc(C)cc3)c(=O)c3cccnc32)cc1 the results were TDP1 cell noCPT -11.1% and DT40 TDP1 CPT inconclusive.
Cc1ccc(C)c(C(=O)CCC(=O)NNC(=O)Cn2nc(C)cc2C)c1 was read as ELG1 repair inh 3.4%, HT1080NT lethal 9.9%, TDP1 cell noCPT 2.06µM*, DT40 TDP1 CPT inconclusive, HT1080 IDH1KD tx 9.6% and IL-1B inflam inh 21.1.
C#CCOCCOCCOCCNc1nc(N2CCN(C(=O)CCCCCCCCCCNC(=O)[C@H]([C@@H](C)CC)n3cc(CCCCCN)nn3)CC2)nc(N2CCN(C(=O)CCCCCCCCCCNC(=O)[C@H](CO)n3cc(CCCCCN)nn3)CC2)n1 was read as ELG1 repair inh inconclusive, HT1080NT lethal inconclusive, TDP1 cell noCPT inconclusive, DT40 TDP1 CPT inconclusive, HT1080 IDH1KD tx inconclusive and IL-1B inflam inh -82.8*.
`Cc1ccc(-n2c(SCC(N)=O)nc3c(c2=O)C2(CCCC2)Cc2ccccc2-3)cc1` gave ELG1 repair inh -19.7%, HT1080NT lethal -5.8%, TDP1 cell noCPT inconclusive, DT40 TDP1 CPT -25.4%, HT1080 IDH1KD tx -3.7% and IL-1B inflam inh -62.7*.
COc1ccccc1-c1nccc(N2CCN(C)CC2)n1 was read as TDP1 cell noCPT -8.1% and DT40 TDP1 CPT -2.9%.
Screening Cc1cccnc1C(NC(=O)C1CCN(Cc2ccc(Oc3ccccc3)cc2)CC1)c1ccccc1 (stereo unspecified) returned HT1080NT lethal 23.1µM*, TDP1 cell noCPT 18.4µM*, DT40 TDP1 CPT 14.6µM*, HT1080 IDH1KD tx 18.4µM* and IL-1B inflam inh inconclusive.
For COc1cccc(-n2nnnc2SCC(=O)Nc2ccc(NC(C)=O)cc2)c1 the results were ELG1 repair inh 15.7%, HT1080NT lethal -17.0%, TDP1 cell noCPT 23.1µM*, DT40 TDP1 CPT inconclusive, HT1080 IDH1KD tx -5.2% and IL-1B inflam inh 5.8.
Screening CC1CCc2c(sc(NC(=O)COc3ccccc3)c2C(=O)Nc2ccccc2Cl)C1 (stereo unspecified) returned TDP1 cell noCPT -19.4% and DT40 TDP1 CPT 3.8%.
For C[C@@H]1CN([C@@H](C)CO)C(=O)CCCn2nncc2CO[C@H]1CN(C)C(=O)Nc1ccc(-c2cccs2)cc1 the results were HT1080NT lethal 21.2%, TDP1 cell noCPT -22.7%, DT40 TDP1 CPT -20.1%, HT1080 IDH1KD tx 11.6% and IL-1B inflam inh 10.7.
Screening Cc1nc2sccn2c(=O)c1S(=O)(=O)Nc1ccc(N2CCN(C(=O)C(C)C)CC2)cc1 returned ELG1 repair inh 1.8%, HT1080NT lethal -0.3%, TDP1 cell noCPT inconclusive, DT40 TDP1 CPT inconclusive, HT1080 IDH1KD tx 3.3% and IL-1B inflam inh 50.8.
Screening COc1ccc(C(=O)N2CCC3(CC2)CN(c2ccccn2)C3)cc1 returned TDP1 cell noCPT inconclusive and DT40 TDP1 CPT -10.1%.
For C[C@@H]1CCCCO[C@@H](CN(C)C(=O)CCCN(C)C)[C@@H](C)CN([C@H](C)CO)C(=O)c2cc(NC(=O)CCC(F)(F)F)ccc2O1 the results were HT1080NT lethal 3.0%, TDP1 cell noCPT -24.2%, DT40 TDP1 CPT 0.1%, HT1080 IDH1KD tx 5.7% and IL-1B inflam inh 6.9.
For O=C(Nc1cccc(F)c1)N1CCCC2(CCN(C(=O)c3csnn3)CC2)C1 the results were TDP1 cell noCPT 1.9% and DT40 TDP1 CPT 21.6%.

Bioassay records deposited in PubChem by National Center for Advancing Translational Sciences (NCATS).
